Inconclusive results are not listed. Active and inactive are the calls of the source. How the source made its calls: active means hit-call score of the fitted dose curve at least 0.9, where 1 is the maximum; inconclusive means response in the unintended direction; inactive means score below 0.9.

This assay in a line: CCTE_Harrill_HTTr_CellCount_MCF7: CCTE's Cell Proliferation Assessment for the High-Throughput Transcriptomics (HTTr) Platform, Harrill Lab (AID 2284012).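 Further: intended direction is loss of nuclei count meaning fewer cells.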 An excerpt:
This is a cell-based assay that evaluates cell viability and cell growth using high content imaging to count the number of Hoechst-labeled nuclei that are present in an assay well in 384-well format.This is a cell-based assay that evaluates cell viability and cell growth in MCF-7 cells. This was part of a full screening experiment. High content imaging is used to count the number of Hoechst-labeled nuclei that are present in an assay well in 384-well format.The assay component endpoint CCTE_Harrill_HTTr_CellCount_MCF7 was analyzed with bidirectional fitting relation to DMSO as the negative control and baseline of activity. Using a type of viability reporter, loss-of-signal activity can be used to understand changes in cell count. To generalize the intended target to other relatable targets, this assay endpoint is annotated to cell cycle, where the subfamily is cell count.
Chemicals were tested in MCF7 cells in an eight point dilution series with a six hour exposure duration.
As for `Cc1ccc(N(SC(F)(Cl)Cl)S(=O)(=O)N(C)C)cc1`, the result was inactive. In the case of `CC(N)=S`, the result was inactive. Consider `COc1ccc2c3c1O[C@H]1[C@@H](O)C=C[C@H]4[C@@H](C2)N(C)CC[C@@]341`, for which the call was inactive. The same measure for `FC(F)(F)c1ccc(OCCCOc2c(Cl)cc(OCC=C(Cl)Cl)cc2Cl)nc1`: “inactive”.

`O=CC=Cc1ccccc1`: the call was inactive.

For the molecule `CCC[N+](=O)[O-]`, the molecule was called inactive. The same measure for `[Cl][Sb]([Cl])[Cl]`: “inactive”; for `CC(C)[C@@H](C(=O)O[C@@H](C#N)c1cccc(Oc2ccccc2)c1)c1ccc(Cl)cc1`: “inactive”; for `O=S1OC[C@@H]2[C@H](CO1)[C@]1(Cl)C(Cl)=C(Cl)[C@]2(Cl)C1(Cl)Cl` (stereo not given in full): “inactive”.

In the case of `CCC(C)(C)O`, the outcome was inactive.

As for `CCOP(=S)(OCC)Oc1cnc2ccccc2n1`, the molecule was called inactive. For the molecule `CC(C)(Cl)Cl`, the outcome was inactive. The same measure for `Nc1ccc(Cl)c(Cl)c1`: “inactive”; for `C=COCCCl`: “inactive”. Next, `CC(C)CCCCCCCOC(=O)c1ccccc1C(=O)OCCCCCCCC(C)C`: “inactive”.

For `Cc1ccc(OP(=O)(Oc2ccc(C)cc2)Oc2ccc(C)cc2)cc1` (tested in a mixture with another compound), the outcome was inactive.

For `COP(=S)(OC)SCC(=O)N(C)C=O`, the result was inactive.

`CCCCc1c(C)nc(NCC)[nH]c1=O`: the outcome was inactive.

Take `[Cl-].[Cl-].[Cl-].[Fe+3]`: the result was inactive.

Take `O=C(O)CCCOC(=O)c1ccccc1C(=O)O`: the molecule was called inactive.

As for `COC(=O)c1ccccc1S(=O)(=O)NC(=O)Nc1nc(C)cc(C)n1`, the molecule was called inactive. The same measure for `CC(=O)C=Cc1ccccc1`: “inactive”. Next, `O=S(=O)(c1ccccc1)c1ccccc1`: “inactive”; `CC(C)(O)C#N`: “inactive”. As to `O=[N+]([O-])O`, the call was inactive. For the molecule `O=C=Nc1ccccc1`, the call was inactive. As to `O=S(=O)(O)O`, the call was inactive. Next, `CC(C)(C)OOC(C)(C)C#CC(C)(C)OOC(C)(C)C`: “inactive”; `O=CNC(N1CCN(C(NC=O)C(Cl)(Cl)Cl)CC1)C(Cl)(Cl)Cl` (stereo not given): “inactive”; `CN(C)N`: “inactive”. The same measure for `CCCCC(CC)COC(=O)c1cc(Br)c(Br)c(Br)c1Br` (stereo not given): “inactive”. Next, `CN(C)C(=O)C(c1ccccc1)c1ccccc1`: “inactive”; `Cc1cccc2sc3nncn3c12`: “inactive”. Turning to `COc1ncc(F)c2nc(S(=O)(=O)Nc3c(F)cccc3F)nn12`, the call was inactive. Next, `CNC(=O)ON=C(CSC)C(C)(C)C`: “inactive”. With `COCCOC(C)=O`, the outcome was inactive. With `CNC(=O)Oc1cc(C)c(SC)c(C)c1`, the outcome was inactive.

As for `C=CC(=O)OCC(CC)CCCC` (stereo not given), the molecule was classed as inactive.

As to `C[C@]12CC[C@H]3[C@@H](CC[C@@]45O[C@@H]4C(O)=C(C#N)C[C@]35C)[C@@H]1CC[C@@H]2O`, the result was inactive.

As for `CCCCOC(=O)N(C)SN(C)C(=O)Oc1cccc2c1OC(C)(C)C2`, the outcome was inactive.

Values taken from PubChem BioAssay (EPA / NIEHS).
